Data reported in PubChem BioAssay (Tox21).
Records with an inconclusive call do not appear. Values without a mark were called inactive. The call rests on the fitted dose curve; in most records, active means well fitted activation curve with a large enough effect in the signal ratio in the repeat runs, with a control signal flat (not every such curve was filed as active); inconclusive means weak or mixed curves; inactive means flat fitted curve, though single readings scatter; the % refers to the signal ratio.

Assay: qHTS assay for small molecule activators of the heat shock response signaling pathway (AID 743210)
Details: HeLa HSE-bla reporter, beta-lactamase ratio, 5 h; series mostly up to 62.6 µM; activation: at the top concentration
From the text: U.S. Tox21 Program National Center for Advancing Translational Sciences [NCATS] NIH Chemical Genomics Center [NCGC] U.S. Environmental Protection Agency [EPA] National Institutes of Environmental Health Sciences [NIEHS] National Toxicology Program [NTP] U.S. Food and Drug Administration [FDA] Tox21 Assay Overview: Various chemicals, environmental and physiological stress conditions may lead to the activation of heat shock response/ unfolded protein response (HSR/UPR). There are three heat shock transcription factors (HSFs) (HSF-1, -2, and -4) mediating transcriptional regulation of the human HSR. To identify the compounds that activate HSR signaling, HSE-bla HeLa cell line (Invitrogen, Carlsbad, CA, USA) containing a beta-lactamase reporter gene under the control of the heat shock response elements was used to screen the Tox21 10K compound library.
Tox21 Assay Protocol Summary: The CellSensor HSE-bla HeLa cells (Invitrogen, Carlsbad, CA, USA) were dispensed at 1500 cells/6uL/well into 1536-well black wall/clear bottom plates using a Multidrop combi (Thermo Fisher Scientific, Waltham, MA) dispenser. After the assay plates were incubated at 37 C and 5% CO2 overnight, 23 nL of compounds dissolved in DMSO, positive controls or DMSO only was transferred to the assay plate by a Pintool station (Kalypsys, San Diego, CA). The plates were incubated at 37 C for 5 h. After 1 uL of LiveBLAzerTM B/G FRET substrate was added using a Flying Reagent Dispenser (Beckman Coulter, Indianapolis, IN, USA), the plates were incubated at room temperature for 2.5 h, and fluorescence intensity was measured by an Envision plate reader (PerkinElmer, Shelton, CT).
On the % scale 0 is the no-effect control and ±100 the full control effect.

Compound | activation
N[C@@H](CCC(=O)Nc1ccc([N+](=O)[O-])cc1)C(=O)O | 1.04%
O=C(CS(=O)Cc1ccco1)NC/C=C\COc1cc(CN2CCCCC2)ccn1 (stereo not given) | -0.643%
CCOC(=O)CC(=O)c1ccccc1 | -1.22%
N#Cc1ccc(C(=O)O)cc1 | 0.972%
CC(=O)N[C@@H](CCC(=O)O)C(=O)O | -1.66%
CC(COC(C)(C)C)OCCCO (stereo not given) | -1.02%
OC[C@H](Cc1cccc(O)c1)[C@H](CO)Cc1cccc(O)c1 | -0.273% [at 81.1 µM]
O=C1O[C@@H]2[C@@H](O)[C@H](O)O[C@@H]2[C@H]1O | -0.11%
C=Cc1ccccn1 | -0.58% [at 81.1 µM]
Cc1ccccc1N=O | 0.736% [at 81.1 µM]
CCOC(=O)c1ccc(OC(=O)CCCCCN=C(N)N)cc1 | -0.1%
CCCCCCCCCCl | 0.97% [at 81.1 µM]
CC(=C(CCOC(=O)C(C)C)SSC(CCOC(=O)C(C)C)=C(C)N(C=O)Cc1cnc(C)nc1N)N(C=O)Cc1cnc(C)nc1N | 1.96%
CCCCCCCC/C=C\CCCCCCCC(=O)OCCCC | 0.553% [at 29.1 µM]
BrCCCCCBr | -1.85% [at 81.1 µM]
CN=C(NC#N)Nc1ccc(C2=NNC(=O)CC2C)cc1 (stereo not given) | -1.25%
Cc1ccsc1/C=C/C1=NCCCN1C | -0.368%
O=C(O)c1cc(Br)c(O)c(Br)c1 | 2.23%
CC1COc2ccccc2N1 (stereo not given) | 0.722%
CCCN1C[C@H](CSC)C[C@@H]2c3cccc4[nH]cc(c34)C[C@H]21 | -0.25%

Compound | activation
BrCc1cccc(Oc2ccccc2)c1 | 1.97%
CC(C)OC(=O)CCCCC(=O)OC(C)C | 0.723%
C=C(C)C1CCC(C)(O)CC1 (stereo not given) | -0.0572%
COCCOCCOCCOCCOCCO | -0.168%
CC(C)(C)c1nnc(NS(=O)(=O)c2ccc(N)cc2)s1 | -0.422%
Oc1ccccc1-c1nnco1 | -0.695%
CCN(C)C(=O)Oc1cccc([C@H](C)N(C)C)c1 | -1.42%
CC(C)=O | -0.61%
c1ccc2c(c1)ccc1c3ccccc3ccc21 | -0.443%
CCCCCOC(=O)CCC | 1.09%
Cc1cccc2nccnc12 | 1.38%
Cc1cc2cc3c(C)cc(=O)oc3c(C)c2o1 | 0.15%
O=C(O)Cc1ccc(Cl)cc1Cl | 0.114%
CCCCNC1CC(C)(C)NC(C)(C)C1 | -0.282%
C#CC(C)N(C)C(=O)Nc1ccc(Cl)cc1 (stereo not given) | -0.391%
CC(N)C(=O)OC(C)(C)Cc1ccc(Cl)cc1 (stereo not given) | 1.71%
O=C(O)Cc1cn(-c2ccccc2)nc1-c1ccc(Cl)cc1 | 0.459%
COCCOCCOCCOCCO | -0.471%
CCNC(=O)C1CC(C)CCC1C(C)C (stereo not given) | -0.967%
CC(C)=CCOC(=O)c1ccccc1 | -0.622%
